PubChem BioAssay (NCI)
About 83,000 compounds went through this panel and 20% of them were active in at least one assay; those are over-represented in the sample as a whole.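 Assay: single dose, 48 h. Readout: percent growth (0 = no net growth; negative = cell death). Active: <10.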 Calls of active or inactive are those of the source.

Tested on: NCI/ADR-RES ovarian
Assay: NCI-60 one-dose screen, 48 h (100 = growth as untreated, 0 = no growth, -100 = all killed)
Settings: 10 µM unless noted

| SMILES | growth |
| --- | --- |
| COc1cc2c(c(OC)c1OC)C(=O)/C(=C/c1cc(C)c(O)c(C)c1)S2 | 14.1% (inactive) |
| COc1cc(CNC(=O)/C=C/C=C/c2ccc3c(c2)OCO3)ccc1OCc1cn(-c2ccc(Cl)c(Cl)c2)nn1 | 15.9% (inactive) |
| COc1ccccc1C(=O)NC(=S)Nc1ccc(-c2nc3ccccc3[nH]2)cc1 | 38.7% (inactive) |
| O=C(/C=C/C12c3ccccc3C(c3ccccc31)C1C(=O)N(c3ccccc3)C(=O)C12)c1ccc(Cl)cc1 (stereo not given) | 18.1% (inactive) |
| COc1cc(NC(=O)c2cccc(-c3cc(=O)c4c(O)c(OC)c(OC)cc4o3)c2)cc(OC)c1OC | 49.4% (inactive) |
| Nc1c(C(=O)c2ccc(Cl)s2)sc2nc3c(cc12)CCCC3 | 101% (inactive) |
| N#Cc1c(-c2ccccc2)nc(SCC2CO2)nc1N1CCOCC1 (stereo not given) | 76.2% (inactive) |
| CCCCN(CCCC)CCCn1c(=O)c2sc3ncccc3c2n2nnc(-c3ccccc3)c12 | 108% (inactive) |
| CC1(C)CC(=O)c2c(ccc(C(=O)C[C@H](N)CO)c2N)O1 | 70.5% (inactive) |
| COc1ccc(NC(=O)c2cccc(-c3cc(=O)c4c(O)c(OC)c(OC)cc4o3)c2)cc1 | 85.3% (inactive) |
| CCn1c(Sc2nnc(NC(C)=O)s2)nc2c1c(=O)n(C)c(=O)n2C | 89.5% (inactive) |
| COc1cc(NC(=O)c2cccc(-c3cc(=O)c4c(OC)c(OC)c(OC)cc4o3)c2)cc(OC)c1OC | 51.1% (inactive) |
| CN(C)CN1CCN(c2ccc3nc(-c4ccc5nc(-c6ccc(C(F)(F)F)cc6)[nH]c5c4)[nH]c3c2)CC1 | 97.9% (inactive) |
| COc1ccc(C2CC(c3ccc4ccccc4c3)=NN2c2nc(O)c(C3=c4cc(Cl)ccc4=NC3=O)s2)cc1 (stereo not given) | 58.8% (inactive) |
| NS(=O)(=O)c1cnccc1-n1ccc(=O)c(S(N)(=O)=O)c1 | 98.5% (inactive) |
| O=C(/C=C/C12c3ccccc3C(c3ccccc31)C1C(=O)N(c3ccc(Cl)cc3)C(=O)C12)c1ccccn1 (stereo not given) | 8.16% (active) |
| O=C1CC(c2ccc3c(c2)OCO3)Nc2cc3c(cc21)OCO3 (stereo not given) | 13.5% (inactive) |
| C=CCOc1cccc(/C=C2\SC(=Nc3ccc(O)cc3)NC2=O)c1 | 7.2% (active) |
| Cc1cc(-c2ccc(N(C)C)cc2)c2sc(=O)[nH]c2n1 | 45.5% (inactive) |
| O=C1NC(=S)S/C1=C\N1N=C(c2ccc(Cl)cc2)CC1c1ccc(F)cc1 (stereo not given) | 87% (inactive) |

| SMILES | growth |
| --- | --- |
| COc1ccccc1NC(=O)Nc1ccc(-c2nc3ccccc3o2)cc1 | 98.4% (inactive) |
| O=C(c1ccccc1)c1ccc(N2C(=O)C3C4c5ccccc5C(/C=C/C(=O)c5ccccn5)(c5ccccc54)C3C2=O)cc1 (stereo not given) | 20.5% (inactive) |
| Cc1ccc2c(n1)C(=O)C(Oc1ccc(F)cc1)=CC2=O | 97.1% (inactive) |
| COc1cc2ccccc2cc1C(=O)NC(=S)Nc1ccc(-c2nc3ccccc3[nH]2)cc1 | 59.4% (inactive) |
| COc1cc2c(O)n(CCCn3ccnc3)c3c4cnc5cccc(c(=O)c3c2cc1OC)c54 | 98.3% (inactive) |
| Cc1nn(-c2ccccc2)c2c1C(c1ccc([N+](=O)[O-])cc1)C(C#N)=C(N)O2 (stereo not given) | 104% (inactive) |
| Cc1ccc(S(=O)(=O)N(CC[C@@H]2C[C@H]2c2cc3ccccc3o2)C(=O)NC2CCCCC2)cc1 | 86.9% (inactive) |
| N#Cc1c(NC(=O)c2ccc(Br)cc2)sc2c1CCCC2 | 16.6% (inactive) |
| COc1cc(C(=O)Nc2cc(O)c(CC=C(C)C)c(O)c2)cc2c1O[C@]1(C)CC[C@@H](O)C(C)(C)[C@H]1C2 | 81.3% (inactive) |
| COc1cc(-c2cccc([N+](=O)[O-])c2)c(-c2nc(-c3ccccc3)c(-c3ccccc3)n2C2CC2)cc1OC | 62% (inactive) |
| O=c1[nH]c(NCc2nnnn2-c2ccc(Br)cc2)nc2sc3c(c12)CCCC3 | 103% (inactive) |
| CN(C)CCOC(=O)Nc1ccc(Cl)cc1 | 104% (inactive) |
| O=C(NC(=S)Nc1ccc(-c2nc3ccccc3[nH]2)cc1)c1ccc2ccccc2c1 | 28.8% (inactive) |
| O=c1ccn(C2OC(F)(CO)C(O)C2F)c(=O)[nH]1 (stereo not given) | 101% (inactive) |
| Cc1ccc(NC(=O)C(Cl)Cl)cc1 | 99.9% (inactive) |
| CCCCN1CCN(c2ccc3nc(-c4ccc5nc(-c6cc(OC)c(OC)c(OC)c6)[nH]c5c4)[nH]c3c2)CC1 | 102% (inactive) |
| CCCCCCCCn1cc(C2=C(c3coc4ccc(OC)cc34)C(=O)NC2=O)c2ccccc21 | 101% (inactive) |
| CCCCN1CCN(c2ccc3nc(-c4ccc5nc(-c6ccc(OCC)c(OCC)c6)[nH]c5c4)[nH]c3c2)CC1 | 73% (inactive) |
| COc1ccc(C2CC(c3ccccc3)=NN2c2nc(C)c(C(C)=O)s2)cc1 (stereo not given) | 102% (inactive) |
| O=C(/C=C/C12c3ccccc3C(c3ccccc31)C1C(=O)NC(=O)C12)c1ccccc1 (stereo not given) | 5.9% (active) |
